# Data: the supplement of paper PMC4466140
# Target: AgAbp1
# Test: SPOT peptide array binding signal intensity (averaged, normalized) (arbitrary units (background-subtracted, floor 0; scale differs between SH3 domains)); higher = stronger binding of the SH3 domain to the peptide
# Outline: (§1)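 Binding signal is given in arbitrary units that differ between domains and is the normalized, background-subtracted spot intensity averaged across replicates. Each GST-SH3 fusion from one of four yeast species was made in E. coli BL21(DE3), purified on glutathione Sepharose and incubated at 10 μg/ml overnight at 4°C on cellulose-bound synthetic 15-mer peptides in which cysteines were replaced by serines. Detection used anti-GST antibody, an HRP anti-mouse secondary and luminol, followed by imaging and Genespotter quantification.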
row,Binder,SPOT peptide array binding signal intensity
1,NLDRSKISLPDFDDE,4.5

# Target: AgBbc1
# Test: as above
# Outline: as §1
row,Binder,SPOT peptide array binding signal intensity
1,NLDRSKISLPDFDDE,0.75

# Target: AgBem1-D1
# Test: as above
# Outline: as §1
row,Binder,SPOT peptide array binding signal intensity
1,NLDRSKISLPDFDDE,5.5

# Target: AgBzz1-D1
# Test: as above
# Outline: as §1
row,Binder,SPOT peptide array binding signal intensity
1,NLDRSKISLPDFDDE,26

# Target: AgBzz1-D2
# Test: as above
# Outline: as §1
row,Binder,SPOT peptide array binding signal intensity
1,NLDRSKISLPDFDDE,14

# Target: AgCyk3
# Test: as above
# Outline: as §1
row,Binder,SPOT peptide array binding signal intensity
1,NLDRSKISLPDFDDE,≤ 0

# Target: AgFus1
# Test: as above
# Outline: as §1
row,Binder,SPOT peptide array binding signal intensity
1,NLDRSKISLPDFDDE,42

# Target: AgHof1
# Test: as above
# Outline: as §1
row,Binder,SPOT peptide array binding signal intensity
1,NLDRSKISLPDFDDE,11.5

# Target: AgHse1
# Test: as above
# Outline: as §1
row,Binder,SPOT peptide array binding signal intensity
1,NLDRSKISLPDFDDE,716

# Target: AgLsb1
# Test: as above
# Outline: as §1
row,Binder,SPOT peptide array binding signal intensity
1,NLDRSKISLPDFDDE,≤ 0

# Target: AgLsb4
# Test: as above
# Outline: as §1
row,Binder,SPOT peptide array binding signal intensity
1,NLDRSKISLPDFDDE,18

# Target: AgMyo5
# Test: as above
# Outline: as §1
row,Binder,SPOT peptide array binding signal intensity
1,NLDRSKISLPDFDDE,≤ 0

# Target: AgNbp2
# Test: as above
# Outline: as §1
row,Binder,SPOT peptide array binding signal intensity
1,NLDRSKISLPDFDDE,4

# Target: AgRvs167
# Test: as above
# Outline: as §1
row,Binder,SPOT peptide array binding signal intensity
1,NLDRSKISLPDFDDE,7

# Target: AgSho1
# Test: as above
# Outline: as §1
row,Binder,SPOT peptide array binding signal intensity
1,NLDRSKISLPDFDDE,11.5

# Target: AgSla1-D1-D2
# Test: as above
# Outline: as §1
row,Binder,SPOT peptide array binding signal intensity
1,NLDRSKISLPDFDDE,≤ 0

# Target: AgSla1-D3
# Test: as above
# Outline: as §1
row,Binder,SPOT peptide array binding signal intensity
1,NLDRSKISLPDFDDE,≤ 0

# Target: CaAbp1-D1
# Test: as above
# Outline: as §1
row,Binder,SPOT peptide array binding signal intensity
1,NLDRSKISLPDFDDE,33.5

# Target: CaAbp1-D2
# Test: as above
# Outline: as §1
row,Binder,SPOT peptide array binding signal intensity
1,NLDRSKISLPDFDDE,26

# Target: CaBbc1
# Test: as above
# Outline: as §1
row,Binder,SPOT peptide array binding signal intensity
1,NLDRSKISLPDFDDE,8

# Target: CaBem1-D1
# Test: as above
# Outline: as §1
row,Binder,SPOT peptide array binding signal intensity
1,NLDRSKISLPDFDDE,4

# Target: CaBzz1-D1
# Test: as above
# Outline: as §1
row,Binder,SPOT peptide array binding signal intensity
1,NLDRSKISLPDFDDE,31

# Target: CaBzz1-D2
# Test: as above
# Outline: as §1
row,Binder,SPOT peptide array binding signal intensity
1,NLDRSKISLPDFDDE,2.5

# Target: CaCyk3
# Test: as above
# Outline: as §1
row,Binder,SPOT peptide array binding signal intensity
1,NLDRSKISLPDFDDE,≤ 0

# Target: CaFus1
# Test: as above
# Outline: as §1
row,Binder,SPOT peptide array binding signal intensity
1,NLDRSKISLPDFDDE,283

# Target: CaHof1
# Test: as above
# Outline: as §1
row,Binder,SPOT peptide array binding signal intensity
1,NLDRSKISLPDFDDE,1.5

# Target: CaHse1
# Test: as above
# Outline: as §1
row,Binder,SPOT peptide array binding signal intensity
1,NLDRSKISLPDFDDE,21

# Target: CaLsb1
# Test: as above
# Outline: as §1
row,Binder,SPOT peptide array binding signal intensity
1,NLDRSKISLPDFDDE,≤ 0

# Target: CaLsb4
# Test: as above
# Outline: as §1
row,Binder,SPOT peptide array binding signal intensity
1,NLDRSKISLPDFDDE,≤ 0

# Target: CaMyo5
# Test: as above
# Outline: as §1
row,Binder,SPOT peptide array binding signal intensity
1,NLDRSKISLPDFDDE,6.25

# Target: CaNbp2
# Test: as above
# Outline: as §1
row,Binder,SPOT peptide array binding signal intensity
1,NLDRSKISLPDFDDE,193

# Target: CaRvs167
# Test: as above
# Outline: as §1
row,Binder,SPOT peptide array binding signal intensity
1,NLDRSKISLPDFDDE,1.33

# Target: CaRvs167-3
# Test: as above
# Outline: as §1
row,Binder,SPOT peptide array binding signal intensity
1,NLDRSKISLPDFDDE,1.25

# Target: CaSho1
# Test: as above
# Outline: as §1
row,Binder,SPOT peptide array binding signal intensity
1,NLDRSKISLPDFDDE,74.5

# Target: CaSla1-D1-D2
# Test: as above
# Outline: as §1
row,Binder,SPOT peptide array binding signal intensity
1,NLDRSKISLPDFDDE,≤ 0

# Target: CaSla1-D3
# Test: as above
# Outline: as §1
row,Binder,SPOT peptide array binding signal intensity
1,NLDRSKISLPDFDDE,≤ 0

# Target: ScAbp1
# Test: as above
# Outline: as §1
row,Binder,SPOT peptide array binding signal intensity
1,NLDRSKISLPDFDDE,11

# Target: ScBbc1
# Test: as above
# Outline: as §1
row,Binder,SPOT peptide array binding signal intensity
1,NLDRSKISLPDFDDE,1.5

# Target: ScBem1-D1
# Test: as above
# Outline: as §1
row,Binder,SPOT peptide array binding signal intensity
1,NLDRSKISLPDFDDE,1

# Target: ScBzz1-D1
# Test: as above
# Outline: as §1
row,Binder,SPOT peptide array binding signal intensity
1,NLDRSKISLPDFDDE,39.5

# Target: ScBzz1-D2
# Test: as above
# Outline: as §1
row,Binder,SPOT peptide array binding signal intensity
1,NLDRSKISLPDFDDE,18

# Target: ScCyk3
# Test: as above
# Outline: as §1
row,Binder,SPOT peptide array binding signal intensity
1,NLDRSKISLPDFDDE,16

# Target: ScFus1
# Test: as above
# Outline: as §1
row,Binder,SPOT peptide array binding signal intensity
1,NLDRSKISLPDFDDE,34

# Target: ScHof1
# Test: as above
# Outline: as §1
row,Binder,SPOT peptide array binding signal intensity
1,NLDRSKISLPDFDDE,2

# Target: ScHse1
# Test: as above
# Outline: as §1
row,Binder,SPOT peptide array binding signal intensity
1,NLDRSKISLPDFDDE,1260

# Target: ScLsb1
# Test: as above
# Outline: as §1
row,Binder,SPOT peptide array binding signal intensity
1,NLDRSKISLPDFDDE,≤ 0

# Target: ScLsb2
# Test: as above
# Outline: as §1
row,Binder,SPOT peptide array binding signal intensity
1,NLDRSKISLPDFDDE,≤ 0

# Target: ScLsb3
# Test: as above
# Outline: as §1
row,Binder,SPOT peptide array binding signal intensity
1,NLDRSKISLPDFDDE,≤ 0

# Target: ScLsb4
# Test: as above
# Outline: as §1
row,Binder,SPOT peptide array binding signal intensity
1,NLDRSKISLPDFDDE,3

# Target: ScMyo3
# Test: as above
# Outline: as §1
row,Binder,SPOT peptide array binding signal intensity
1,NLDRSKISLPDFDDE,3.5

# Target: ScMyo5
# Test: as above
# Outline: as §1
row,Binder,SPOT peptide array binding signal intensity
1,NLDRSKISLPDFDDE,4

# Target: ScNbp2
# Test: as above
# Outline: as §1
row,Binder,SPOT peptide array binding signal intensity
1,NLDRSKISLPDFDDE,28

# Target: ScPex13
# Test: as above
# Outline: as §1
row,Binder,SPOT peptide array binding signal intensity
1,NLDRSKISLPDFDDE,≤ 0

# Target: ScRvs167
# Test: as above
# Outline: as §1
row,Binder,SPOT peptide array binding signal intensity
1,NLDRSKISLPDFDDE,0.167

# Target: ScSho1
# Test: as above
# Outline: as §1
row,Binder,SPOT peptide array binding signal intensity
1,NLDRSKISLPDFDDE,87.5

# Target: ScSla1-D1-D2
# Test: as above
# Outline: as §1
row,Binder,SPOT peptide array binding signal intensity
1,NLDRSKISLPDFDDE,≤ 0

# Target: ScSla1-D3
# Test: as above
# Outline: as §1
row,Binder,SPOT peptide array binding signal intensity
1,NLDRSKISLPDFDDE,1

# Target: SpAbp1-D1
# Test: as above
# Outline: as §1
row,Binder,SPOT peptide array binding signal intensity
1,NLDRSKISLPDFDDE,11

# Target: SpBbc1
# Test: as above
# Outline: as §1
row,Binder,SPOT peptide array binding signal intensity
1,NLDRSKISLPDFDDE,≤ 0

# Target: SpBzz1-D1
# Test: as above
# Outline: as §1
row,Binder,SPOT peptide array binding signal intensity
1,NLDRSKISLPDFDDE,14.5

# Target: SpBzz1-D2
# Test: as above
# Outline: as §1
row,Binder,SPOT peptide array binding signal intensity
1,NLDRSKISLPDFDDE,≤ 0

# Target: SpCyk3
# Test: as above
# Outline: as §1
row,Binder,SPOT peptide array binding signal intensity
1,NLDRSKISLPDFDDE,≤ 0

# Target: SpHof1
# Test: as above
# Outline: as §1
row,Binder,SPOT peptide array binding signal intensity
1,NLDRSKISLPDFDDE,11.5

# Target: SpHof1-2
# Test: as above
# Outline: as §1
row,Binder,SPOT peptide array binding signal intensity
1,NLDRSKISLPDFDDE,4

# Target: SpHof1-3
# Test: as above
# Outline: as §1
row,Binder,SPOT peptide array binding signal intensity
1,NLDRSKISLPDFDDE,70

# Target: SpHse1
# Test: as above
# Outline: as §1
row,Binder,SPOT peptide array binding signal intensity
1,NLDRSKISLPDFDDE,983

# Target: SpLsb1
# Test: as above
# Outline: as §1
row,Binder,SPOT peptide array binding signal intensity
1,NLDRSKISLPDFDDE,≤ 0

# Target: SpLsb4
# Test: as above
# Outline: as §1
row,Binder,SPOT peptide array binding signal intensity
1,NLDRSKISLPDFDDE,≤ 0

# Target: SpMyo1
# Test: as above
# Outline: as §1
row,Binder,SPOT peptide array binding signal intensity
1,NLDRSKISLPDFDDE,9

# Target: SpNbp2
# Test: as above
# Outline: as §1
row,Binder,SPOT peptide array binding signal intensity
1,NLDRSKISLPDFDDE,16

# Target: SpPex13
# Test: as above
# Outline: as §1
row,Binder,SPOT peptide array binding signal intensity
1,NLDRSKISLPDFDDE,≤ 0

# Target: SpRvs167
# Test: as above
# Outline: as §1
row,Binder,SPOT peptide array binding signal intensity
1,NLDRSKISLPDFDDE,0.5

# Target: SpSla1-D1-D2
# Test: as above
# Outline: as §1
row,Binder,SPOT peptide array binding signal intensity
1,NLDRSKISLPDFDDE,≤ 0

# Target: SpSla1-D3
# Test: as above
# Outline: as §1
row,Binder,SPOT peptide array binding signal intensity
1,NLDRSKISLPDFDDE,≤ 0
